One assay deals with Albumin (Bos taurus) (UniProt P02769). The assay can be described thus: compounds binding labelled BSA control protein – biochemical, small-molecule microarray, Alexa647 label, 635/667 nm fluorescence, artefact control for SMM control protein annotation, profiling panel (AID 1118).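 Note: score merges 667 nm emission intensity and signal-to-noise per printed compound spot.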 The note with it: BSA-A647 binding, fluorescence 635 nm, higher = more signal.
The nature of assay [1]: probe aXIP binding to arrayed compounds – biochemical, NeuroSMM set, 635/667 nm fluorescence, primary screen (AID 1119).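 Note: probe is the protein aXip251-270 applied at 1 µg/mL to compound-printed slides; binding of probe to printed compounds measured as 667 nm fluorescence plus signal to noise.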 The settings on record: small-molecule microarray, higher = more signal, called active from +8 up or from −8 down.
The nature of assay [2]: probe aNOTCH3 binding on compound microarray – biochemical, small-molecule microarray, 635/667 nm fluorescence, primary screen (AID 1120).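 Note: probe is a biotin-tagged antibody raised against NOTCH3 rather than NOTCH3 protein; score merges spot fluorescence near 667 nm with spot signal to noise.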 The settings on record: higher = more signal.
Assay [3] can be described thus: probe aNOTCH2 binding on compound microarray – biochemical, small-molecule microarray, 635/667 nm fluorescence, primary screen (AID 1121).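 Note: score merges feature fluorescence read at 667 nm with its signal to noise.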 The settings on record: higher = more signal.
Assay [4] deals with Carbonic anhydrase 2 (Homo sapiens) (UniProt P00918). Kind of assay: compounds binding carbonic anhydrase 2 – biochemical, small-molecule microarray, Alexa647-labelled CAII, profiling panel (AID 1122). The note with it: CAII-A647 binding fluorescence, higher = more signal.
Assay [5] in a line: COS7 lysate on small-molecule microarray, probe aHis, 635 nm (AID 1123).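 Note: z-score combines 667nm fluorescence intensity with signal-to-noise per printed compound spot.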 The settings on record: COS7 cell lysate, fluorescence, higher = more signal.
Assay [6] can be described thus: probe aLAP1 signal on lysate-treated microarray – cell lysate, small-molecule microarray, COS7 lysate, primary screen (AID 1124).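 Note: lysate comes from COS7 cells expressing LAP1 and is applied at 0.3 µg/mL; score merges spot fluorescence near 667 nm with signal-to-noise over triplicate slides.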 The note with it: probe aLAP1, fluorescence, higher = more signal.
For a further assay, the system named is Sam68 (KHDRBS1). Kind of assay: compounds binding KHDRBS1 protein – biochemical, small-molecule microarray, 635 nm fluorescence, primary screen (AID 1125).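 Note: score merges 667 nm channel intensity with signal to noise over triplicate slides.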 The settings on record: higher = more signal.
The subject of assay [7] is Chordin-like protein 2 (CHRDL2). The assay can be described thus: compounds binding chordin-like 2 – biochemical, small-molecule microarray, 635 nm fluorescence, primary screen (AID 1126).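 Note: printed compound slides probed with Chrdl2 protein at 4 µg/mL for 1 h at 4 C; score merges 667 nm emission intensity with signal to noise over three replicate slides.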 The settings on record: fluorescence 635 nm, higher = more signal.
Assay [8] has as its target Concanavalin-A (Canavalia ensiformis) (UniProt P02866). Kind of assay: compounds binding concanavalin A lectin – biochemical, small-molecule microarray, Alexa647 label, 635 nm, artefact control for SMM control protein annotation, primary screen (AID 1127).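 Note: z combines 667 nm emission intensity with signal-to-noise across three replicate slides.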 The settings on record: ConA-A647 binding fluorescence, higher = more signal.
Assay [9] in a line: compounds binding Alexa647 anti-His antibody – biochemical, small-molecule microarray, 635 nm fluorescence, artefact control for SMM control protein annotation, primary screen (AID 1128).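 Note: score merges feature fluorescence with signal-to-noise for each printed compound spot.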 The settings on record: higher = more signal.
Assay [10] relates to Human papillomavirus type 1a E7 protein (residues 1-88). Kind of assay: HPV1a E7 small-molecule binders, primary screen, biochemical, small-molecule microarray, residues 1-88, 635 nm (AID 1129). The settings on record: small-molecule microarray binding, fluorescence 635 nm; higher = more signal.
Assay [11] concerns the target Focal adhesion kinase 1 (Homo sapiens) (UniProt Q05397). The assay can be described thus: PTK2 protein binding on printed compound slides – biochemical, small-molecule microarray, 635/667 nm fluorescence, BSA, DTT, primary screen (AID 1130).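 Note: composite of spot emission at 667 nm and signal to noise over triplicate slides.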 The note with it: 635 nm fluorescence, higher = more signal.
In assay [12] the test system is Fibrinogen (Alexa647-labelled). Kind of assay: Alexa647-fibrinogen binding to printed small molecules – biochemical, small-molecule microarray, 635/667 nm fluorescence, artefact control for SMM control-protein annotation, profiling panel (AID 1131).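 Note: z-score merges 667 nm fluorescence with per-spot signal-to-noise over triplicate slides.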 The note with it: fibrinogen-A647 binding fluorescence, higher = more signal.
The target in assay [13] is Follistatin (Homo sapiens) (UniProt P19883). Kind of assay: FST protein binding to printed compounds – biochemical, small-molecule microarray, 635/667 nm fluorescence, primary screen (AID 1132). The note with it: 635 nm fluorescence, higher = more signal.
Assay [14] concerns the target Fibroblast growth factor 2 (Homo sapiens) (UniProt P09038). The assay can be described thus: basic fibroblast growth factor binding to printed compounds – biochemical, small-molecule microarray, 635/667 nm fluorescence, primary screen (AID 1133). The note with it: FGF2, fluorescence 635/667, higher = more signal.
A short description of assay [15]: JC-1 mitochondrial potential readout, lung cancer cells – cell-based, A549, JC-1 fluorescence, basal, 24 h, 100 nL, profiling panel (AID 1138).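 Note: A549 lung adenocarcinoma cells under basal conditions with no added stimulus; test concentration not given here.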 The note with it: higher = more signal.
The test system of another assay is Lefty1. Kind of assay: Lefty1 protein binding to printed compounds – biochemical, small-molecule microarray, 635/667 nm fluorescence, primary screen (AID 1139). The settings on record: fluorescence 635/667, higher = more signal.
The subject of assay [16] is wheat germ agglutinin (Triticum aestivum), Alexa647-labelled. Kind of assay: Alexa647-WGA lectin binding to printed small molecules – biochemical, small-molecule microarray, 635/667 nm fluorescence, artefact control for SMM control-protein annotation, profiling panel (AID 1140).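 Note: score merges 667 nm feature emission with signal to noise over triplicate slides.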 The note with it: WGA-A647 binding, 635 nm fluorescence, higher = more signal.
For assay [17], the target named is Luciferin 4-monooxygenase (Photinus pyralis) (UniProt P08659). Kind of assay: inhibition of purified Photinus pyralis luciferase – biochemical, luminescence, purified enzyme, 2006 set, primary screen (AID 1141).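 Note: cell-free assay with purified firefly luciferase at 100 ng per well in PBS; test concentration not given here.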 The note with it: purified firefly luciferase, SteadyGlo luminescence, 30 min; higher = more signal, called active from +8 up or from −8 down.

Each structure is given as a SMILES string. Activity calls are given as the source filed them.

These results are taken from PubChem BioAssay.

Chain of Focal adhesion kinase 1 (Homo sapiens) (Q05397 whole entry, looked up): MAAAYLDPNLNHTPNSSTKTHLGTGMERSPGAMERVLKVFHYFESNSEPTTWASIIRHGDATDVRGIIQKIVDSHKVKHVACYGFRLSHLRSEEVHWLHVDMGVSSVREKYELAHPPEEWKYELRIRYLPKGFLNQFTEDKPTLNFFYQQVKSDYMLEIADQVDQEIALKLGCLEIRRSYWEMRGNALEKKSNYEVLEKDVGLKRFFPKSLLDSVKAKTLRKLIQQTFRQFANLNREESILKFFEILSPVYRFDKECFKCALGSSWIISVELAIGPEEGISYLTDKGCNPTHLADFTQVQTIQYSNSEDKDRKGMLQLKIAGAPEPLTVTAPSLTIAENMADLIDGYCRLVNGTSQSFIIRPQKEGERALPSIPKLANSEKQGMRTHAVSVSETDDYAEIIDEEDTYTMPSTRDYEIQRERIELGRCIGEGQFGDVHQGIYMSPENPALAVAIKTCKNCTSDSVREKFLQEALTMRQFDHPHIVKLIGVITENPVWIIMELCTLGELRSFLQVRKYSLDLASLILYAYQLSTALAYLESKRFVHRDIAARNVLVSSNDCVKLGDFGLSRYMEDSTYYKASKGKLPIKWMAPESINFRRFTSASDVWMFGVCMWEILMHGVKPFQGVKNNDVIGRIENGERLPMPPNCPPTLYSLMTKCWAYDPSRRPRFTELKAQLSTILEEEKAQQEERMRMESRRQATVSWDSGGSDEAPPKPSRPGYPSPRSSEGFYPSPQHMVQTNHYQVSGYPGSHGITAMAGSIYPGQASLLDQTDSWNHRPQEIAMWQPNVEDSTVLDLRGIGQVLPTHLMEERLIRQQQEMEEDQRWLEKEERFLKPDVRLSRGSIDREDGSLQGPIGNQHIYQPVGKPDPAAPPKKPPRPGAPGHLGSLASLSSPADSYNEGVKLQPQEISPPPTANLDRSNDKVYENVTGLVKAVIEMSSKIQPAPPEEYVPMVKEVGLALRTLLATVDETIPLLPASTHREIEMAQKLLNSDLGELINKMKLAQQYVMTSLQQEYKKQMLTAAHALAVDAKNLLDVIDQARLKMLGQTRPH
Chain of Fibroblast growth factor 2 (Homo sapiens) (P09038 whole entry, looked up): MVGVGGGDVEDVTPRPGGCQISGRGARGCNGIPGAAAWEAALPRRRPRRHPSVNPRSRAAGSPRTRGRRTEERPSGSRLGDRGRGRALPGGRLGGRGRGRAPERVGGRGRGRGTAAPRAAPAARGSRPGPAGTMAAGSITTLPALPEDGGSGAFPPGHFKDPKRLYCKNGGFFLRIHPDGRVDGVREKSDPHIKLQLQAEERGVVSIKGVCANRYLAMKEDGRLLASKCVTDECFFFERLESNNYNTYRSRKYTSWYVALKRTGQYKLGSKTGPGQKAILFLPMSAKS
Chain of Luciferin 4-monooxygenase (Photinus pyralis) (P08659 whole entry, looked up): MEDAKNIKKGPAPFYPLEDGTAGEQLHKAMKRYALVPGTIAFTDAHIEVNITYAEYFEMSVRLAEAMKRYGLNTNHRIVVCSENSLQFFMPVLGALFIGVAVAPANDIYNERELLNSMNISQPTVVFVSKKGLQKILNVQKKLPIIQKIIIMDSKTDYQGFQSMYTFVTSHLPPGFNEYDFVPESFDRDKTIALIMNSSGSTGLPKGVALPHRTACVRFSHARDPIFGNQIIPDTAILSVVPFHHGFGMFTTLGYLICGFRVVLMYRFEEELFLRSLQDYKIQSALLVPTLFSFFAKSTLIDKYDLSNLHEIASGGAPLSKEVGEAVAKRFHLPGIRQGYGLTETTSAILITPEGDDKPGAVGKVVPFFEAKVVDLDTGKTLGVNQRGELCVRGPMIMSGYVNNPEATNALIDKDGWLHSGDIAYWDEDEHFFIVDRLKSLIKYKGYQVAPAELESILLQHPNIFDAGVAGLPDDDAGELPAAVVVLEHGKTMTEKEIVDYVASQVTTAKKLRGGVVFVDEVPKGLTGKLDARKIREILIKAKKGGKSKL
Chain of Albumin (Bos taurus) (P02769 whole entry, looked up): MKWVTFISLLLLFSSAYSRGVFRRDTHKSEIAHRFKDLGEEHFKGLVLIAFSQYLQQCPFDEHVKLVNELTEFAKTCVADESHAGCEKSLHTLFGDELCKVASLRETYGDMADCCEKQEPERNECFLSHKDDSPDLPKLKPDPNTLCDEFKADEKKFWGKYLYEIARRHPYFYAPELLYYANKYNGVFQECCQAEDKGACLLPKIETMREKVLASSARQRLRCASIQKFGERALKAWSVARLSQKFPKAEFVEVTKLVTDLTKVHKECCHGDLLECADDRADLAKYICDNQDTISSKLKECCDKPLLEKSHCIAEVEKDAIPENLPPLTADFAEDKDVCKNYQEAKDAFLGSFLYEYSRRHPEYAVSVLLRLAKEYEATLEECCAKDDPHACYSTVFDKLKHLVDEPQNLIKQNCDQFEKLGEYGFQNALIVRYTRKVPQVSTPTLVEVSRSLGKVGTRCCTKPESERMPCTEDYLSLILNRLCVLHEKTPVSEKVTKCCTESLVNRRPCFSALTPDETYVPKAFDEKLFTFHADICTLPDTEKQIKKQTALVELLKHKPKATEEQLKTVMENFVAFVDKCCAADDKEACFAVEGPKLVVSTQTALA
Chain of Follistatin (Homo sapiens) (P19883 whole entry, looked up): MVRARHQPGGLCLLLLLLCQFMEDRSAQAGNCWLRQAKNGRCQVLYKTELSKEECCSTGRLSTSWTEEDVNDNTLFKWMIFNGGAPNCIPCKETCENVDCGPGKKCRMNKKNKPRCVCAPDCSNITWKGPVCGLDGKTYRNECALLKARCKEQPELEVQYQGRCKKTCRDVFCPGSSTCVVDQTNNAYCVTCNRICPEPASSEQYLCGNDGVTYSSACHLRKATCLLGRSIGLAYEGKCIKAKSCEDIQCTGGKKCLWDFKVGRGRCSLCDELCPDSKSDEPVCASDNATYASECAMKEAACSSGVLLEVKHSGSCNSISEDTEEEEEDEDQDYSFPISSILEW
Chain of Concanavalin-A (Canavalia ensiformis) (P02866 whole entry, looked up): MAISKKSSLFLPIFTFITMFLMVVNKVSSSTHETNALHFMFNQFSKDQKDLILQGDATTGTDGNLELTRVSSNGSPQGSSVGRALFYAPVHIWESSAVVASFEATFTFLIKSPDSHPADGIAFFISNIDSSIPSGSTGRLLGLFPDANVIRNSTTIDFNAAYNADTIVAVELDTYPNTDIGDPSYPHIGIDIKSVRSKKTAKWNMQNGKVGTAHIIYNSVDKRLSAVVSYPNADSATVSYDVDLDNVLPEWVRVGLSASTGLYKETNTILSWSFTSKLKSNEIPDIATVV

Turning to `O=C1OCC=C[C@H]2OC34C=CCN(c5ccc6ccccc6c5)C(=O)[C@H]3N(CCO)C(=O)[C@@H]4[C@@H]12` (stereo not given in full), the composite z-score was -0.855 with Albumin (Bos taurus); -0.172 in [2]; -0.115 in assay [3]; 0.804 in assay [4]; 0.174 in [5]; -0.532 in assay [6]. Also, the composite z-score in the assay with Sam68 (KHDRBS1) is -0.873; in assay [7] it was -2.08; in [8], -0.681; in assay [9] it was 0.0061; in assay [10], -0.785; in assay [11] it was -0.415. In addition, the composite z-score in assay [12] is -1.22; in [13], -1.05; in assay [14] it was -2.06; with Lefty1, -0.455; in assay [16] it was -1.18. Besides, in assay [1], the composite Z-score is 0.138 (inactive). Also, the z-score in assay [15] was 1.51; in [17] it was -0.646 (inactive).
Turning to `COCCOC(=O)N1C(=O)[C@@]2(c3cc(C#Cc4ccc(OC)cc4)ccc31)[C@H](C(N)=O)[C@H]1C(=O)O[C@H](c3ccccc3)[C@H](c3ccccc3)N1[C@@H]2c1ccc(O)cc1`, the composite z-score in the assay with Albumin (Bos taurus) is -1.62; in [2] it was 0.319; in assay [3], -0.0125; in [4], 0.0424; in assay [5], -0.304; in assay [6], 0.0413. The composite z-score in the assay with Sam68 (KHDRBS1) is -0.986; in assay [7], -1.71; in assay [8] it was -1.67; in [9], -0.994; in assay [10] it was -0.923; in [11], -0.582. Besides, the composite z-score was -1.48 in [12]; -0.694 in [13]; -2.13 in assay [14]; -2.08 in the assay with Lefty1; 0.17 in assay [16]. In assay [1], the composite Z-score was 0.0064 (inactive). Moreover, the z-score in assay [15] is -0.335; in [17], -0.245 (inactive).
`COC(=O)[C@@]1(Cc2ccc(F)cc2)[C@H]2c3cc(C(=O)N(C)C)n(Cc4ccccn4)c3C[C@H]2CN1C(=O)c1ccccc1`: the composite z-score is 0.979 in the assay with Albumin (Bos taurus); 1.15 in [2]; -0.168 in assay [3]; 0.908 in [4]; 2.46 in assay [5]; 1.08 in [6]. Further, the composite z-score with Sam68 (KHDRBS1) is 1.19; in assay [7], -0.552; in assay [8] it was 0.481; in assay [9], 1.12; in [10] it was 1.26; in assay [11] it was 1.08. Further, the composite z-score in assay [12] is 0.685; in assay [13] it was 0.251; in [14], -0.281; with Lefty1, -0.12; in [16], 0.647. In assay [1], the composite Z-score is -0.91 (inactive). In addition, the z-score was 1.04 in [15] and 3 (inactive) in assay [17].
`O=C1OCCC/C=C\[C@H]2OC34C=CCN(CCN5CCOCC5)C(=O)[C@H]3N(CCO)C(=O)[C@@H]4C12` (stereo not given in full): the composite z-score is 0.394 with Albumin (Bos taurus); -0.346 in assay [2]; -0.211 in assay [3]; 0.866 in [4]; -0.0995 in assay [5]; -0.0129 in assay [6]. Besides, the composite z-score with Sam68 (KHDRBS1) is -0.779; in assay [7] it was -0.601; in [8], -1.09; in [9], 2.47; in [10], -1.64; in assay [11], -0.3. Besides, the composite z-score in assay [12] was -0.786; in assay [13], -0.981; in [14], -0.322; with Lefty1 it was -1.57; in assay [16] it was -0.365. In assay [1], the composite Z-score is 0.0421 (inactive). Besides, the z-score in [15] was -1.08; in assay [17], 0.634 (inactive).
Consider `CCCCCN1CC=CC23O[C@@H]4C=CCCOC(=O)C4[C@H]2C(=O)N(CCCO)[C@@H]3C1=O` (stereo not given in full), for which the composite z-score with Albumin (Bos taurus) was 0.538; in [2], -0.157; in assay [3] it was -0.155; in assay [4], 0.343; in [5], -0.0684; in assay [6], 0.0581. Moreover, the composite z-score in the assay with Sam68 (KHDRBS1) was -0.0504; in [7], -0.277; in [8], 0.121; in assay [9], 0.199; in assay [10] it was -0.388; in assay [11], -0.572. The composite z-score in [12] is -0.677; in [13], -0.182; in assay [14], -0.311; in the assay on Lefty1 it was -0.364; in [16] it was 0.0083. Also, the composite Z-score in [1] was 0.33 (inactive). Besides, the z-score was -0.891 in assay [15] and 0.126 (inactive) in [17].
Consider `COC(=O)[C@@]1(Cc2ccc(OC)cc2)[C@H]2c3cc(C(=O)N4CCCC4)n(C[C@H](O)CO)c3C[C@H]2CN1C(=O)c1ccccc1`, for which the composite z-score in the assay with Albumin (Bos taurus) turned out to be 0.947; in [2], 0.0824; in assay [3], 0.0817; in assay [4], 0.869; in [5] it was 1.62; in assay [6], 0.226. The composite z-score in the assay on Sam68 (KHDRBS1) is -0.0743; in assay [7] it was -0.229; in [8], 0.556; in assay [9], 0.39; in [10] it was 0.339; in assay [11] it was 0.493. The composite z-score is 0.276 in assay [12]; -0.319 in assay [13]; -0.411 in assay [14]; -0.752 with Lefty1; 1.02 in assay [16]. In assay [1], the composite Z-score is 0.509 (inactive). The z-score in assay [15] was 0.605; in [17], 1.84 (inactive).
